PubChem BioAssay (NCI)
Values joined by “and” are separate entries in the source; they are usually repeats but may differ in a detail not shown here. Equal values may be shown once. The panel holds about 79,000 compounds, 15% with a hit somewhere; the sample as a whole holds those more often. A structure can be active in one record and inactive in another. Active and inactive are the calls of the source. Rule as the data show it: active = growth inhibition above about 70%; inactive = the rest.

Experiments:
[1] = NCI Yeast Anticancer Drug Screen. Data for the rad52 strain (AID 147);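 also: 0% = growth of vehicle-treated control cultures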; details: S. cerevisiae rad52 mutant growth inhibition, stronger effect = higher value
Method in brief: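 Genetically altered yeast (DNA damage repair defect) treated with compound; inhibition calculated relative to vehicle.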

[2] = NCI Yeast Anticancer Drug Screen. Data for the wt1 strain (AID 149);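 also: 0% = growth of vehicle-treated wt1 cultures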; details: S. cerevisiae wt1 strain (SPY 50644) growth inhibition, stronger effect = higher value
Method in brief: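 Readout: yeast growth inhibition, normalised to vehicle controls, in the wt1 strain exposed to test compounds.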

[3] = NCI Yeast Anticancer Drug Screen. Data for the rad50EPP+ strain (AID 151);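 also: 0% = growth of vehicle-treated control cultures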; details: S. cerevisiae rad50 mutant strain, stronger effect = higher value
Method in brief: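 Strain rad50EPP+; compound exposure; % growth inhibition vs vehicle.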

[4] = NCI Yeast Anticancer Drug Screen. Data for the mgt1 strain (AID 153); details: S. cerevisiae mgt1 mutant growth inhibition, stronger effect = higher value
Method in brief: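 Read-out: yeast growth inhibition vs vehicle control. Strain mgt1, drawn from a panel altered in DNA damage repair or cell cycle control.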

[5] = NCI Yeast Anticancer Drug Screen. Data for the rad50 strain (AID 155);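 also: 0% = growth of vehicle-only cultures of the same strain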; details: S. cerevisiae rad50 strain growth inhibition, stronger effect = higher value
Method in brief: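 Compounds were tested on a yeast strain with an engineered DNA damage repair alteration; the reported value is growth inhibition normalised to vehicle treatment.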

[6] = NCI Yeast Anticancer Drug Screen. Data for the mec2-1 strain (AID 157); details: S. cerevisiae mec2-1 strain, stronger effect = higher value
Method in brief: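 Cells of the genetically defined mec2-1 yeast strain are incubated with test compound. Inhibition of growth is calculated against vehicle-treated controls.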

[7] = NCI Yeast Anticancer Drug Screen. Data for the rad14 strain (AID 159);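 also: 0% = growth of vehicle-treated control cultures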; details: S. cerevisiae rad14 strain growth inhibition, stronger effect = higher value
Method in brief: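 Compound-treated yeast with a defined DNA-repair lesion; growth inhibition normalised to vehicle-treated cultures.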

[8] = NCI Yeast Anticancer Drug Screen. Data for the sgs1 mgt1 strain (AID 161);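 also: 0% = growth of cultures given vehicle only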; details: S. cerevisiae sgs1 mgt1 strain, stronger effect = higher value
Method in brief: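 Test agents were incubated with a DNA-repair-mutant yeast strain. Growth was then read and compared against vehicle-treated controls.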

[9] = NCI Yeast Anticancer Drug Screen. Data for the CLN2oe strain (AID 163);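 also: 0% = growth of vehicle-only control cultures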; details: S. cerevisiae CLN2oe strain, stronger effect = higher value
Method in brief: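 Strain altered in cell-cycle control, incubated with compound; growth compared to solvent-treated controls.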

[10] = NCI Yeast Anticancer Drug Screen. Data for the cln2 rad14 strain (AID 165);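 also: 0% = growth equal to vehicle treated cultures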; details: S. cerevisiae cln2 rad14 strain, stronger effect = higher value
Method in brief: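 The screen exposed genetically defined yeast (cln2 rad14) to test compounds and scored growth inhibition relative to vehicle-treated controls.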

[11] = NCI Yeast Anticancer Drug Screen. Data for the bub3 strain (AID 167); details: S. cerevisiae bub3 mutant strain, stronger effect = higher value
Method in brief: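 Growth of a checkpoint-deficient yeast mutant is measured after compound exposure. Values represent inhibition relative to vehicle.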

[12] = NCI Yeast Anticancer Drug Screen. Data for the wt2 strain (AID 169);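 also: 0% = growth of vehicle-treated yeast cultures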; details: S. cerevisiae wt2 strain growth inhibition, stronger effect = higher value
Method in brief: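 Steps: yeast strain treated with compound; growth recorded; inhibition calculated relative to cultures given vehicle alone.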

[13] = NCI Yeast Anticancer Drug Screen. Data for the mlh1 strain (AID 171);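 also: 0% = growth of vehicle-treated control cultures of the same strain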; details: S. cerevisiae mlh1 strain growth inhibition, stronger effect = higher value
Method in brief: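 Yeast screen: mutant strain plus compound, growth scored against vehicle control wells.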

[14] = NCI Yeast Anticancer Drug Screen. Data for the sgs1 strain (AID 173);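 also: 0% = growth of vehicle-only control cultures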; details: S. cerevisiae sgs1 mutant, stronger effect = higher value
Method in brief: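 Inhibition of yeast growth served as the measure. The mutant strain was treated with each compound, and growth was normalised to cultures receiving vehicle alone.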

[15] = NCI Yeast Anticancer Drug Screen. Data for the rad18 strain (AID 177); details: S. cerevisiae rad18 mutant growth inhibition, stronger effect = higher value
Method in brief: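 Inhibition values reflect reduced yeast growth compared with vehicle-treated controls, using a strain engineered with a DNA damage repair defect.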

[16] = NCI Yeast Anticancer Drug Screen. Data for the mlh1 rad18 strain (AID 175); details: S. cerevisiae mlh1 rad18 strain growth inhibition, stronger effect = higher value
Method in brief: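 Compound-treated yeast growth, normalised to vehicle controls. Strain bears defined DNA repair mutations.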

[17] = at 5.0 µM (retest, dose inferred, filed as 0.5)
[18] = at 50.0 µM (retest, dose inferred, filed as 5.0)

Measured: growth inhibition

Cc1ccc2c3ccc4c(c3n(C)c2c1)C(=O)C=CC4=O
inactive: [1]; at 1.2 µM -55% | [1]; at 3.7 µM -66% | [1]; at 11.0 µM -53% | [1]; at 33.0 µM -37% | [1]; at 100.0 µM 22% | [2]; at 1.2 µM -22% | [2]; at 3.7 µM -16% | [2]; at 11.0 µM -18% | [2]; at 33.0 µM -1% | [2]; at 100.0 µM 33% | [3]; at 1.2 µM -3% | [3]; at 3.7 µM 24% | [3]; at 11.0 µM 31% | [4]; at 1.2 µM 20% | [4]; at 3.7 µM 11% | [4]; at 11.0 µM 22% | [4]; at 33.0 µM 40% | [5]; at 1.2 µM -4% | [5]; at 3.7 µM -5% | [5]; [17] 7% | [5]; at 11.0 µM 3% | [5]; at 33.0 µM 10% | [5]; [18] 49% | [5]; at 50.0 µM 57.8% | [5]; at 100.0 µM 53% | [6]; at 1.2 µM -22% | [6]; at 3.7 µM -11% | [6]; [17] 7% | [6]; at 11.0 µM -3% | [6]; at 33.0 µM 23% | [6]; [18] 42% | [6]; at 50.0 µM 51.5% | [6]; at 100.0 µM 66% | [7]; at 1.2 µM -9% | [7]; at 3.7 µM -12% | [7]; at 11.0 µM -9% | [7]; at 33.0 µM -6% | [7]; at 100.0 µM 59% | [8]; [17] 9% | [8]; [18] 58% | [8]; at 50.0 µM 67.2% | [9]; at 1.2 µM -5% | [9]; at 3.7 µM -4% | [9]; at 11.0 µM -3% | [9]; at 33.0 µM 9% | [9]; at 100.0 µM 27% | [10]; [17] 18% | [10]; [18] 50% | [10]; at 50.0 µM 33.7% | [11]; at 1.2 µM -14% | [11]; at 3.7 µM -1% | [11]; [17] 43% | [11]; at 11.0 µM -11% | [11]; at 33.0 µM 16% | [11]; at 50.0 µM 61.2% | [11]; at 100.0 µM 56% | [12]; at 1.2 µM -47% | [12]; at 3.7 µM -28% | [12]; at 11.0 µM -30% | [12]; at 33.0 µM -29% | [12]; at 100.0 µM 38% | [13]; at 1.2 µM -10% | [13]; at 3.7 µM -3% | [13]; at 11.0 µM 16% | [13]; at 33.0 µM 46% | [14]; at 1.2 µM -32% | [14]; at 3.7 µM -24% | [14]; at 11.0 µM -16% | [14]; at 33.0 µM 16% | [14]; at 100.0 µM 63% | [15]; at 1.2 µM 4% | [15]; at 3.7 µM 14% | [15]; at 11.0 µM 15% | [15]; at 33.0 µM 39%
active: [3]; at 33.0 µM 76% | [3]; at 100.0 µM 91% | [4]; at 100.0 µM 78% | [11]; [18] 80% | [13]; at 100.0 µM 81% | [15]; at 100.0 µM 82%

Nc1ccn(C2OC(COP(=O)(O)O)C(O)C2O)c(=O)n1 (stereo not drawn)
inactive: [1]; at 1.2 µM -1% | [1]; at 3.7 µM 0% | [1]; at 11.0 µM 3% | [1]; at 33.0 µM 5% | [1]; at 100.0 µM 6% | [2]; at 1.2 µM -11% | [2]; at 3.7 µM 1% | [2]; at 11.0 µM 2% | [2]; at 33.0 µM 0% | [2]; at 100.0 µM 1% | [3]; at 1.2 µM -5% | [3]; at 3.7 µM -2% | [3]; at 11.0 µM 8% | [3]; at 33.0 µM 37% | [4]; at 1.2 µM 2% | [4]; at 3.7 µM 4% | [4]; at 11.0 µM 2% | [4]; at 33.0 µM 3% | [4]; at 100.0 µM 14% | [5]; at 1.2 µM 0% | [5]; at 3.7 µM 9% | [5]; [17] 38% | [5]; at 11.0 µM 11% | [5]; at 33.0 µM 33% | [5]; [18] 42% | [5]; at 100.0 µM 52% | [6]; at 1.2 µM 0% | [6]; at 3.7 µM 5% | [6]; [17] 3% | [6]; at 11.0 µM 8% | [6]; at 33.0 µM 11% | [6]; [18] 19% | [6]; at 50.0 µM -9.35% and -12.8% | [6]; at 100.0 µM -3% | [7]; at 1.2 µM -1% | [7]; at 3.7 µM 6% | [7]; at 11.0 µM 4% | [7]; at 33.0 µM 5% | [7]; at 100.0 µM 7% | [8]; [17] 47% | [9]; at 1.2 µM -4% | [9]; at 3.7 µM -2% | [9]; at 11.0 µM -6% | [9]; at 33.0 µM -15% | [9]; at 100.0 µM -5% | [10]; [17] -4% | [10]; [18] -10% | [10]; at 50.0 µM -40.1% and -51.6% | [11]; at 1.2 µM -2% | [11]; at 3.7 µM -6% | [11]; [17] -5% | [11]; at 11.0 µM -5% | [11]; at 33.0 µM -12% | [11]; [18] -4% | [11]; at 50.0 µM -32.9% and 0.5% | [11]; at 100.0 µM -10% | [12]; at 1.2 µM -1% | [12]; at 3.7 µM -1% | [12]; at 11.0 µM -1% | [12]; at 33.0 µM 1% | [12]; at 100.0 µM 12% | [13]; at 1.2 µM 1% | [13]; at 3.7 µM 8% | [13]; at 11.0 µM 0% | [13]; at 33.0 µM 7% | [13]; at 100.0 µM 26% | [14]; at 1.2 µM 21% | [14]; at 3.7 µM 43% | [14]; at 11.0 µM 68% | [16]; [17] 13% | [16]; [18] -5% | [16]; at 50.0 µM 21.4% and -23.4% | [15]; at 1.2 µM -1% | [15]; at 3.7 µM -4% | [15]; at 11.0 µM -8% | [15]; at 33.0 µM -15% | [15]; at 100.0 µM -22%
active: [3]; at 100.0 µM 72% | [8]; [18] 75% | [14]; at 33.0 µM 82% | [14]; at 100.0 µM 86%
87.4% (active) and 16.2% (inactive): [8]; at 50.0 µM
78.3% (active) and -3% (inactive): [5]; at 50.0 µM
